Assay results reported in the supplement of paper PMC12632987.

B1: GBRAPL2_106_7265 (protein)
chain: SGLEELLKLLEEALEKAKKLPEAFKKGDEEAVDELLELLDEATRLAIELGLDEVAALVAAAFDDVFAASEDPETAEEDFEEAIEDLEEAKELVEKRLEEE
B2: GBRAPL2_128_7272 (protein)
chain: MKLVEITINIKDEESYNLAIEILDRIAEKSSPEVADLADAAKDAAEIAAENGYDEKVVVVDVLSEEEAEELKKIYEEIKKELGEEKVKSVVELEITDIEP
B3: GBRAPL2_128_7271 (protein)
chain: KKIVEIDVDIKDEESYNLALEILDEISENSSPEVKKLADAAKDLVESAKEEGFGENVTAVDILSDEEAALLQKIYEEIKKKYGKEKVNSVVKLDISDVPP
B4: GBRAPL2_128_7279 (protein)
chain: MKIVEIDIDVENEEEYKLAKEVLEKIAEEGSPEVAKLADAALDLVEENEEDGFDEKFTAVDILSEEDAEELKELFEELAEKLGKEKVEKVIKLEIDDIPP
B5: GBRAPL2_0_7259 (protein)
chain: LEEVLEEMKELSIEEAAELAKKYVKELVADPSVTPEQFLEAAEALLEVLAEKVKEEKTEEALEIFDEAVDYFTEEAKKIDPETAAAVATYGGSLLYEIES
B6: GBRAPL2_128_7276 (protein)
chain: KKIVSIDVDLKDEESYELALKILEEIAEKSSPKVKELAEAAKDLAEAAKEEGFGETVTAVDILSDEEVEELKKIYAEIKKKYGEEKVNSVVKIEIDELKP
B7: GBRAPL2_0_7257 (protein)
chain: MEEVLKKMKELSIEEAAKLAKEEIEKLVADPSVTVEELEEAIEKLLEVLAEKVKEEKTEEALEILDEFVDYATELAAKVDPNLAAYVASYGGSLLYELEE
B8: GBRAPL2_0_7263 (protein)
chain: LEKVLEEMKKLSIEEAKKLAKEYLEKLRDDPSVTPEEFLEAALKILDVLYEKVKKEKTEEALEIFEEFRDFAVELAAKVDPNIAAEVDSYAGSLIMELEE
B9: GBRAPL2_128_7281 (protein)
chain: MKLVTIDIDVENEEEYELVKKVLDEIIEKGSPEVADLADAAKDMLEESKKEGFKEKVSVADILSDEEAEELKKLFEELAKKYGEEKVNKHIELEIDDLPP
B10: GBRAPL2_128_7289 (protein)
chain: MKLVTLDIDIENEEEFKLAKKVLEELAKKGSPAVADLANAALDMVEEAEKDGYNEKVSVADILSEEDAEELKKLLEELAKKYGEEKVKKIIKLEIDELPP
B11: GBRAPL2_128_7278 (protein)
chain: MKLVEIDIDIKNEEEYELAKKVLKRIAEEGSPEVSKLADAALDLVEENKEEGFKYSRTVVDILSEEDAEELKELFEKLAEEYGKEKVEKVIKLEIDDIPP
B12: GBRAPL2_128_7286 (protein)
chain: MKLVEIDIDIKNKEEYELAKAVLDDIAKNSSPKVAKLADAAKDMAEEAAKEGYKEKVTVADILTDEEAEELKKLLEELKEKYGKEKVEKVIKLTVDDLPP
B13: GBRAPL2_106_7268 (protein)
chain: KKLEEILEELEEALELVEELLERAEEKDEELLDETLELLDRVTRLAIEAGLDEVAALVADAANDVFAAEEDPENRKEYLERAKEDLEEAIKLVKEKIKEA
B14: GBRAPL2_128_7273 (protein)
chain: MYLVEIDIDVKDEESYNLAVEILDEIAKNSSEKVKDLAEAARDMAEIAYENGFDEKVVVVDIVSEEEAEELKKIYEEIKKKKGEEKVNSVVELEIDEVEP
B15: GBRAPL2_106_7267 (protein)
chain: EKLKELLKQLEELAKKIEELLKKADENDEELIDETLELLNEATRQAIEAGLDEVAALLADAFNHVFEAKENPEERKENLEEALKDVKEAIKLVKKKIKEA
B16: GBRAPL2_128_7274 (protein)
chain: MKIVEIDIDIKNEEQYELALEVLDRIAANSSPAVADLADAARDLAESAKEEGFDENVSAVDVLSDEDAAELQAIYDEIAAELGEEKVNSVVKLTIDPLEP
B17: GBRAPL2_128_7275 (protein)
chain: MKIVEIDVDIKNEEQYNLALEILDEIAENSSPAVADLADAAKDLAESSKERGFDENVTAVDVLSEEDAEELRRIYEEIAEKLGREKVESVVRLEISDLEP
B18: GBRAPL2_106_7266 (protein)
chain: EKLEELKKLLEEALELAKKLPEAFKAGDEEAIDELLDLLDEATRLAIELGLDEVAALVADAFDNVFAASEDPETAEEDFKEAIKNLEEALKLVEEELKKL
B19: GBRAPL2_128_7282 (protein)
chain: MKLVTIDVTVENEEEYNLAVEVFDEIIEEGSEKVADLADAAKDMLESSKENGYKENVSVADILSDEDAEELRELFEELAKKYGEEKVKKIIELTIDDLPP
B20: GBRAPL2_0_7258 (protein)
chain: LEEILKEMKTLSIEEAAELAKEEAERLVADPSVTPDEFEAAAFAMLEVLAEKVKKEKTEEALEIFDEAVDHFTALAAKIDPLTAAAVATHGGSLIYEIES
B21: GBRAPL2_128_7270 (protein)
chain: MKIVELDVNVKDEESYELALEILDEIAKNSSPEVKDLAEAARDLVEEAKKRGFGENVTAVDILSDEDAEELKKIYEELKKKYGEEKVNSVLELEISDVPP
B22: GBRAPL2_0_7262 (protein)
chain: MEKVLEEMEKLSIEEAAKLAKEYAEKLKADPSVSPEQFEEAVLALLEVLYKKVKKEKTEKALEIFEEAVDYFTELAAEVDPNLAAYVDSYAGSLIMELEE
B23: GBRAPL2_0_7261 (protein)
chain: MEEVLEKMKKLSIEEAAKLAKEYLEKLRNDPSVTPEEFEEAALKILEVLAEKVKKEKTEEALEIFEELVDYATKLAAEIDPNLAAYIDSYGGSLIMELEE
B24: GBRAPL2_0_7260 (protein)
chain: MEEVLEKMKKLSLEEATKLAKEYLEKLRADPNVTKEEFEEAAEKLLEVLAEKAKKEKTEEALELFDEFVDYFTELAKKIDPNLAAYIASYGGSLLYEIES
B25: GBRAPL2_128_7280 (protein)
chain: MKLVEISVTVENEEEYELAKKVLTEIAEKGSPEVAKLADAALDLVESNKEDGFDEAVVAVDILSEEDAEELKELYEELAEKYGKEKVEKVIQVEVDDIPP
B26: GBRAPL2_128_7284 (protein)
chain: MKLVEIDITVKNEEEYELVLKVLTEIAERGSPAVAKLADAAKDMVEEEKKEGFKDGVTVADVLSDEDAAELKALYEELAEKYGKEKVNKHIKLTVDDLPP
B27: GBRAPL2_106_7269 (protein)
chain: EELKELLEKLKELKEKIEELLEKAEEKDEELYDETIELADEVTRLAIELGLDEVAALIADAANDIFEALENPEERKEDLEEALEDVEEAIKLVEEEIKKE
B28: GBRAPL2_128_7285 (protein)
chain: MKLVTIDIKVENEEEYELAKKVLDEIAEEGSPAVAKLADAARDMLESEKEEGFKDGVSVADILSDEEAEELKELYEKLAEKYGKEKVNKIIELTVDDLPP
B29: GBRAPL2_128_7283 (protein)
chain: MKLVEIDITVKNEEEYKLAKEVLKEIAEKGSPAVAKLADAALDMLESEKEEGFKDGVTVADILTEEEAEELKKLYEELAKKYGEEKVKKIIELTVDDIPP
B30: GBRAPL2_106_7264 (protein)
chain: EGLEKARKLAKEALEKAKKLPEAFKKGDEEAIDELLELLDELTRLAIELGLDEVAALVADAFDNVFAASEDPETAEEDLEEAIKDLEEALKLIEKKIKEL
B31: GBRAPL2_128_7287 (protein)
chain: MKLVTIDITIENEEEYELAEKVLEELARRGSPAVADLADAALDMVRSAKEDGYNENVAVTDILSPEDAAELKALLEELAKEYGEEKVNRIIKLEVDDIPP
B32: GBRAPL2_128_7288 (protein)
chain: MKLVTLDVDVEDEEEYELALEVLTRLAERGSPAVARLADAARDMVEEAKEEGYDEEVAVTDILSEEDAEELRALYEELAAELGAERVSRVIRLEVDDLPP

The binders below were run against GABARAPL2, P60520 (assay: median log2 fold change of GCK-ALFA target abundance (FLAG IP / Myc IP barcode read proportion) (log2 ratio); each designed protein is fused to an ALFA-tag nanobody in HEK293 cells to bring the named protein to FLAG-tagged glucokinase (GCK); Myc marks an untargeted standard; higher = target protein stabilised (more abundant)). Details: target protein: 3xFLAG-MCP-GCK-ALFA reporter; HEK293 landing pad (RPLP).
GABARAPL2, P60520, sequence (P60520 whole entry, the tested form may be a part): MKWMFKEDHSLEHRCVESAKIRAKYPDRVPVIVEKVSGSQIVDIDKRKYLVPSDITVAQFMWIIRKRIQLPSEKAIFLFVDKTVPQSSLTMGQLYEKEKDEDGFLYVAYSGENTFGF
Summary of the method: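 Sequencing of reverse-transcribed, amplified circular RNA barcodes from anti-FLAG and anti-Myc immunoprecipitates provided the readout for an ALFA-nanobody-fused binder library recombined into HEK293 landing-pad cells. Those cells were induced with 2 μg mL^−1 doxycycline, transfected with a plasmid expressing a FLAG-tagged target and a Myc-tagged standard, and lysed after 48 h. Target abundance is the per-binder median log2 ratio of FLAG to Myc barcode read proportions. Only barcodes at a proportion of ≥10^−7 in both replicates and binders with ≥3 barcodes per replicate were kept, with a 10^−6 pseudocount added before the two replicates were pooled.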
B1 was tested, and the “median log2 fold change” value was -0.285. In the case of B2, the “median log2 fold change” value is reported as -0.21. B3 was tested, and the “median log2 fold change” value was -0.852. B4 was tested, and the “median log2 fold change” value was -0.539. For B5, the “median log2 fold change” value was 0.154. In the case of B6, the “median log2 fold change” value is reported as -0.258. In the case of B7, the “median log2 fold change” value is reported as -0.0513. With B8 the “median log2 fold change” value was 0.11. For B9, the “median log2 fold change” value was -0.33. With B10 the “median log2 fold change” value was -0.0985. For B11, the “median log2 fold change” value was 0.112. In the case of B12, the “median log2 fold change” value is reported as -0.551. B13 was tested, and the “median log2 fold change” value was -0.012. B14 was tested, and the “median log2 fold change” value was -0.586. In the case of B15, the “median log2 fold change” value is reported as 0.226. B16 was tested, and the “median log2 fold change” value was -0.506. With B17 the “median log2 fold change” value was -0.585. For B18, the “median log2 fold change” value was 0.00104. In the case of B19, the “median log2 fold change” value is reported as -0.381. For B20, the “median log2 fold change” value was -0.0288. With B21 the “median log2 fold change” value was -0.268. For B22, the “median log2 fold change” value was 0.203. In the case of B23, the “median log2 fold change” value is reported as 0.0589. B24 was tested, and the “median log2 fold change” value was 0.248. With B25 the “median log2 fold change” value was -0.794. With B26 the “median log2 fold change” value was -0.0335. B27 was tested, and the “median log2 fold change” value was -0.274. For B28, the “median log2 fold change” value was -0.134. For B29, the “median log2 fold change” value was -0.458. For B30, the “median log2 fold change” value was -0.195. With B31 the “median log2 fold change” value was -0.633. B32 was tested, and the “median log2 fold change” value was -0.203.
